Source: ChEMBL document CHEMBL4513216, “Probing the Open Global Health Chemical Diversity Library for Multistage-Active Starting Points for Next-Generation Antimalarials” (ACS Infect Dis, 2020)
Among all 69,000 compounds or so, about 8,600 (12%) showed an effect of 50% or more. For the sample, strong results were picked, then their nearest neighbours and some compounds at random.

tested on: Plasmodium berghei; test: Screen against P. berghei liver stage (PbLuc), transformed with Luciferase, at 10uM; assay type: functional, HepG2; conditions: tested at 10 uM

| Compound | INHIBITION |
| --- | --- |
| Cc1noc(-c2cccnc2N(C)Cc2cscn2)n1 | 68.8% |
| CCC(=O)Nc1cccc(C(=O)NCCC2=CSC3=NCCCN23)c1 | 50.3% |
| Cc1ccc(N2CC[C@H]3OCC[C@@]3(C(=O)N3CCCO3)C2)nn1 | 25.3% |
| CS(=O)(=O)c1ccc2c(c1)N(C(=O)c1cccc(F)c1)CCC2 | 9.63% |
| O=C(Cn1cnc2sccc2c1=O)NCCCc1nnc2ccccn12 | 28.3% |
| O=C(c1ccc(F)cc1)N1CCC2(CCN(Cc3ccccn3)C2=O)C1 (stereo not given) | 2.79% |
| Cc1ccccc1CN1CCCC1c1cncc(Nc2nncs2)n1 (stereo not given) | 22% |
| Cc1nccnc1C1CCN(C(=O)C(C)C)CC1 | 29.35% |
| CCCn1cc(NC(=O)c2ccc(S(C)(=O)=O)cc2)ccc1=O | -5.65% |
| CCOCCCn1c(NC(=O)c2ccnc(C)n2)nc2ccccc21 | 25.4% |
| CC(C)(C)c1n[nH]cc1CNC1CCC(O)CC1 (stereo not given) | 5.87% |
| Cc1occc1C(=O)N1CCCC1c1ccc(C(=O)N2CCOCC2)s1 (stereo not given) | -60.2% |
| CCC(Nc1nc(C2CCCC2)nc2c1cnn2C)c1ccncc1 (stereo not given) | 50.8% |
| COc1cc(C(=O)N(Cc2cnn(C)c2)C(C)C)ccc1OC(C)C | 27.8% |
| COc1cc(CNCCC(N)=O)c2c(c1)CC(C)O2 (stereo not given) | 49.4% |
| N#Cc1ccc(N2CCC3(CCC(=O)N3Cc3cccnc3)CC2)nc1 | 27.6% |
| CN(C)C(=O)CCS(=O)(=O)Cc1cc(Cl)c2c(c1)OCO2 | 44.3% |
| O=C1CC(C(=O)NCCN2CCOC2=O)c2cc(F)ccc2N1 (stereo not given) | 36.4% |
| CCN(CC)c1ncc(CNC2CCc3nc(C)nn3C2)s1 (stereo not given) | 4.22% |
| Cc1cccnc1NC(=O)c1ccc(F)c(S(=O)(=O)NC2CC2)c1 | 20.9% |
| CC(Cn1cccn1)NC(=O)Nc1nncs1 (stereo not given) | -39.7% |
| CN(C)Cc1n[nH]c2c1CCN(Cc1cccs1)C2 | 34.6% |
| CC(C)(CNC1CCCN(Cc2ccccn2)C1)CN1CCOCC1 (stereo not given) | 33% |
| Cc1cnc(CCNC(=O)NCCc2ccc(O)cc2)s1 | 42.8% |

| Compound | INHIBITION |
| --- | --- |
| O=C(NCc1ccco1)[C@@H]1CCO[C@@H]2CCN(c3ncccn3)C[C@@H]21 | 36.9% |
| CCCc1noc(CCC(=O)N2CCCC2c2cccs2)n1 (stereo not given) | 29.7% |
| Cc1cc(SCC(=O)O)nc2nn(CC(F)F)c(C)c12 | 96% |
| Cc1cc(=O)c(C(=O)N2CCCCC2c2ccc(F)cc2)c[nH]1 (stereo not given) | -4.37% |
| Cc1cccc2sc(NC(=O)CN3CCCC(O)(CO)C3)nc12 (stereo not given) | 74.5% |
| Cn1cc(CN2CCCN(C(=O)c3sccc3C#N)CC2)cn1 | -5.25% |
| CCC(C)NC(=O)c1cc(S(N)(=O)=O)c(Br)s1 (stereo not given) | 14% |
| CC(NCc1ccccc1Cl)c1ccc2[nH]c(=O)[nH]c2c1 (stereo not given) | 40.9% |
| Cc1ccc(-c2nc(CC(=O)NCC(C)N3CCOCC3)cs2)o1 (stereo not given) | 67.5% |
| COCC1CN(C(=O)c2cccn2C)Cc2nccn2C1 (stereo not given) | 42.1% |
| CN(C)CCOCC1CN(C(=O)N2CCCC2)Cc2ccnn2C1 (stereo not given) | 46.6% |
| O=C1C[C@H]2[C@@H](CCN2C(=O)c2ccc[nH]2)N1CCN1CCCC1 | 47.9% |
| Cc1nc(CN2CCCC(c3nc(C)n4c(C)c(C)sc34)C2)co1 (stereo not given) | 19.6% |
| Cc1cc2nc(C3CCCCC3)c(-c3ccnc(NCCO)n3)cn2n1 | 20.4% |
| Cn1cc(NC(=O)N2CCCC2c2ccccn2)ccc1=O (stereo not given) | -80.7% |
| CCOC(=O)N1CCN(C(=O)c2snnc2-c2ccccc2)CC1 | -7.27% |
| Cc1nc(N(CCC(N)=O)Cc2ccccc2)c2nc(C)oc2n1 | 48.8% |
| COc1cccc(Nc2nc(N3CCCC3)nc3c2CNCC3)c1 | 42.5% |
| CCc1nc(N2CCN(c3ncccn3)CC2)c2cnn(C)c2n1 | -3.55% |
| NC(=O)[C@H]1CCCN(c2nccc(-c3c[nH]nc3-c3cccnc3)n2)C1 | 54.5% |
| CS(=O)(=O)N(Cc1ccon1)c1cccc(Br)c1 | -11.9% |
| CC/C=C(/C)C(=O)N1CCN(C2=NCC(C)S2)CC1 (stereo not given) | 30.3% |
| CC(C)N(C)Cc1cncc2c1CCN(CC1CC1)C2 | 44.8% |
| Cn1nc(C2CCN(C(=O)Cc3cccc(F)c3)CC2)c2cccnc21 | 46.6% |

| Compound | INHIBITION |
| --- | --- |
| CCC(=O)N1CCCCC1c1nc(O)c2c(n1)CN(S(C)(=O)=O)CC2 (stereo not given) | 10.9% |
| COc1nsc2nc(C3CCCN3c3ncccn3)ccc12 (stereo not given) | 25.49% |
| Cc1ccc(OCC(=O)N2C[C@@H]3CN(C)CCO[C@@H]3C2)cc1 | 37.9% |
| O=C(N1CCCC1)N1CCC2(CCN(Cc3ccccn3)C2=O)C1 (stereo not given) | 15.6% |
| CS(=O)(=O)CCC(=O)Nc1ccsc1 | -120% |
| Cc1cc(C)n(CC2CCCN2CC(=O)N(C)Cc2ccc(C)o2)n1 (stereo not given) | 45.7% |
| NC(=O)COc1ccc(CN2CC[C@@]3(O)CCCC[C@H]3C2)cc1Cl | 16.8% |
| Cc1nnc(NCCC(=O)N(C)Cc2ccccc2)c(C#N)c1C | -5.65% |
| Cc1ccc(S(=O)(=O)NCC2COCc3c(C)nnn3C2)cc1F (stereo not given) | 24.5% |
| CN1CCC(Cc2cncc(-c3ccccc3C(=O)O)n2)C1 (stereo not given) | 56% |
| CC(C)NS(=O)(=O)c1cc(C(=O)O)cc(-c2ccccc2C#N)c1 | 53.8% |
| O=C1NCC(C(=O)Nc2ncc(Cc3cccc(F)c3)s2)N1 (stereo not given) | 12.7% |
| NC(=O)N1CCC2(CC1)CN(c1ncccn1)CCO2 | 25.2% |
| Cn1[nH]c(C2CC2)c(-c2ccc3c(c2)OCO3)c1=N | 16.5% |
| O=C(Nc1ccc(-c2csnn2)cc1)N1CC[C@H](O)C1 | -73.4% |
| COc1ccc(Oc2cccc(C#N)n2)cc1CN1CCCC1 | 25.4% |
| O=C1CC2(CCN(Cc3cccs3)C2)CN1c1cccc(F)c1 (stereo not given) | 59.2% |
| CCN(CC)C(=O)c1nc2c(s1)CCN(C(=O)Nc1ccccc1)CC2 | 58.3% |
| Cn1ccc(-c2cc(C(=O)N3CCC(C(N)=O)CC3)c3ccccn23)n1 | -23.1% |
| CC(C)Cn1cc2nc(N3CCCC3)[nH]cc-2c1=O | 47.4% |
| CC(C)(C)n1ncc2c1CCCC2NCc1cccc(C(N)=O)c1 (stereo not given) | -8.4% |
| CS(=O)(=O)N1C[C@@H]2CCN(C(=O)c3cscn3)[C@@H]2C1 | 31.5% |
